# Source: PubChem BioAssay AID2524 (Sanford-Burnham Center for Chemical Genomics, 2010)
# The campaign covered roughly 330,000 compounds. About 540 (0.16%) were called active.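 How the source made its calls: active means activation factor of the enzyme at least 2-fold when tested at 20 µM; inactive means the rest.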 Many of the other results were omitted from the sample, so actives are more common in it than they were.
# Molecular target: Intestinal-type alkaline phosphatase (Homo sapiens) (UniProt P09923)
# Test: enzymatic activation of intestinal alkaline phosphatase – biochemical, luminescence, uHTS, primary screen (AID 2524)
# Conditions: purified human IAP, CDP-Star luminescence, 30 min; at 10 µM; stronger effect = higher value; 1 = vehicle-only enzyme, 0 = enzyme-free background
# Chain of Intestinal-type alkaline phosphatase (Homo sapiens) (P09923 whole entry, looked up): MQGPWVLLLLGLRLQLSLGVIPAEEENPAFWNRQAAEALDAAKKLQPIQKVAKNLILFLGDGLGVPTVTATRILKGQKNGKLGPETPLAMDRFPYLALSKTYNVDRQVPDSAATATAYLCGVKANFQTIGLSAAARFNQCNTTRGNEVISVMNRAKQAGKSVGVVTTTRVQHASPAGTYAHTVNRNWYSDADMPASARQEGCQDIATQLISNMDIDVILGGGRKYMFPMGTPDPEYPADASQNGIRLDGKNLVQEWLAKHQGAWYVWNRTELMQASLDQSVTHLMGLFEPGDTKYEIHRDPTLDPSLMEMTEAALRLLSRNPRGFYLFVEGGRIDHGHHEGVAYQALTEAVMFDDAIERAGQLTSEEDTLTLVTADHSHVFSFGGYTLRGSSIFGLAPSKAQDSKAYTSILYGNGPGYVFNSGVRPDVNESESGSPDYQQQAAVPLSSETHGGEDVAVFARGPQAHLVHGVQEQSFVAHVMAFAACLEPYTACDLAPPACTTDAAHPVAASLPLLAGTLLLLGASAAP
row,SMILES,activation factor
1,O=C(NCc1ccccc1Cl)c1ccc2c(=O)n(CC3CCCO3)c(=S)[nH]c2c1 (stereo not given),0.824 (inactive)
2,C#CCOCCOCCOCCNc1nc(N2CCN(C(=O)CCCCCCCCCCNC(=O)Cn3cc(CCCCCN)nn3)CC2)nc(N2CCN(C(=O)CCCCCCCCCCNC(=O)[C@H](CO)n3cc(CCCSC)nn3)CC2)n1,0.934 (inactive)
3,COc1ccc(NS(=O)(=O)c2ccc(Oc3c(C#N)cccc3C#N)cc2)cc1,1.1 (inactive)
4,Cc1ccc(C)c(NC(=O)c2cc(-c3cc(C)cc(C)c3O)n[nH]2)c1,1.49 (inactive)
5,O=C(NC(=S)Nc1ccccc1C(=O)O)c1ccc(-c2ccc(Br)cc2)o1,0.945 (inactive)
6,COc1ccc(S(=O)(=O)N2CCN(CC(=O)NCC3(N4CCOCC4)CCCCC3)CC2)cc1,0.925 (inactive)
7,OC1CN=C2Sc3ccccc3N2C1 (stereo not given),2.42 (active)
8,CC(=O)Nc1ccc(NC(=O)COc2ccc(-c3ccccc3)cc2)cc1,0.914 (inactive)
9,OC(COc1ccc(CN2CCSCC2)cc1)CN1CCCCC1 (stereo not given),1.12 (inactive)
10,CCN(CC(=O)Nc1c(F)cccc1F)C(=O)C1CCC1,1.05 (inactive)
11,CCOC(=O)CNC(=O)/C=C/c1c(Cl)cccc1Cl,0.968 (inactive)
12,CN1C(=O)C2(OCCCO2)c2cc(Cl)ccc21,0.939 (inactive)
13,Cn1cnnc1SCC(=O)NNC(=O)COc1ccc(Br)cc1,1.79 (inactive)
14,CCOC(=O)C1=NNC2(c3ccc(Cl)cc3)C(=O)N(c3cc(C)cc(C)c3)C(=O)C12 (stereo not given),1.06 (inactive)
15,COCCNS(=O)(=O)c1cc(Br)ccc1OC,0.874 (inactive)
16,Cc1cccc(NS(=O)(=O)c2ccc(C)c(C(N)=O)c2)c1,1.05 (inactive)
17,O=C(NCCC1CCCCN1S(=O)(=O)c1ccc(Cl)cc1)C(=O)NCc1ccco1 (stereo not given),1.03 (inactive)
18,CN(CCc1ccccn1)C(=O)CCC1CCCN(Cc2ccccc2OC(F)F)C1 (stereo not given),1.17 (inactive)
19,CC(=O)Nc1cccc(OCC(=O)/C=C2\N(C)c3ccccc3C2(C)C)c1,0.862 (inactive)
20,CC(CCN1CCN=C1N(C)C)c1ccccc1 (stereo not given),0.995 (inactive)
21,COc1cccc(NC(=O)CN(C)C(=O)c2ccccc2CCc2ccccc2)c1,1.1 (inactive)
22,CCCCN1C(=O)CC(N2CCOCC2)C1=O (stereo not given),1.04 (inactive)
23,O=C(Nc1ccc(N2CCOCC2)cc1)c1cccc(S(=O)(=O)N2CCOCC2)c1,1.08 (inactive)
24,COC(C[C@@H](O)[C@H](C)[C@H](O)COCc1ccccc1)OC,0.977 (inactive)
25,O=C(OCC1O[C@@H](OC(=O)c2cc(O)c(O)c(O)c2)[C@@H](OC(=O)c2cc(O)c(O)c(O)c2)[C@@H](OC(=O)c2cc(O)c(O)c(O)c2)[C@@H]1OC(=O)c1cc(O)c(O)c(O)c1)c1cc(O)c(O)c(O)c1 (stereo not given in full),3.98 (active)

row,SMILES,activation factor
1,O=C(NCC(=O)N1CCC2(CC1)NCCc1[nH]cnc12)c1ccc(Br)cc1,1.11 (inactive)
2,CCC(C(=O)Nc1ccc(C(C)C)cc1)c1ccccc1 (stereo not given),2.92 (active)
3,Cc1ccc(C(=O)COC(=O)CCCC(=O)NC2CCCCC2)cc1[N+](=O)[O-],0.908 (inactive)
4,NC(=O)COc1ccc(NC(=O)c2ccccc2-c2ccccc2)cc1,2.12 (active)
5,Cc1ccc(S(=O)(=O)N/N=C(\c2ccccc2)C2CC2)cc1,1.3 (inactive)
6,Cn1c(=O)c2c(nc(NCCc3ccccc3)n2Cc2ccccc2)n(C)c1=O,0.914 (inactive)
7,COc1ccccc1C(=O)NCC(=O)NCCSc1ccc(Br)cc1,1.02 (inactive)
8,COc1cccc2cc(C(C)N(CCCN3CCOCC3)C(=O)Nc3ccc(Cl)cc3)oc12 (stereo not given),1.05 (inactive)
9,CC(Oc1ccc(F)cc1F)C(=O)/C=C/N(C)C (stereo not given),1.1 (inactive)
10,CC(C)N(C(=O)CSc1nc(COc2ccccc2)nc2ccccc12)C(C)C,0.961 (inactive)
11,C#CCOCCOCCOCCNc1nc(N2CCN(C(=O)CCCCCCCCCCNC(=O)[C@H]([C@@H](C)CC)n3cc(CCCCN=C(N)N)nn3)CC2)nc(N2CCN(C(=O)CCCCCCCCCCNC(=O)[C@H](CO)n3cc(CCCSC)nn3)CC2)n1,2.98 (active)
12,Cn1c(N)c(C(=O)COC(=O)C23CC4CC(CC(C4)C2)C3)c(=O)n(C)c1=O,0.895 (inactive)
13,COc1cc(S(=O)(=O)Nc2ncn[nH]2)ccc1Cl,0.999 (inactive)
14,O=C(CNCCC1=CCCCC1)Nc1ccccc1N1CCCCCC1,1.04 (inactive)
15,CSCCNC(=O)c1ccc2nc(Cc3ccccc3F)oc2c1,1.11 (inactive)
16,CC(C)CN(CC(C)C)CC(O)CN(c1ccccc1)S(=O)(=O)c1ccccc1[N+](=O)[O-] (stereo not given),0.882 (inactive)
17,Oc1ccc2nc(Cc3ccccc3)[nH]c2c1,0.985 (inactive)
18,COc1ccc(C(=O)NNS(=O)(=O)c2ccc(C)cc2)cc1,0.935 (inactive)
19,O=C(Nc1ccon1)c1nc[nH]c1C(=O)NCc1ccccc1,2.43 (active)
20,Cc1cnc(NC(=O)Cn2cnc3c2c(=O)n(C)c(=O)n3C)s1,1 (inactive)
21,O=C(NNC(=S)Nc1ccccc1)c1cccc(S(=O)(=O)N2CCOCC2)c1,2.01 (active)
22,Cc1ccc(OCC(=O)NNC(=S)NCc2ccccc2)cc1,1.08 (inactive)
23,CCOc1ccc2[nH]c(C(=O)N/N=C/c3cccc(OC)c3OC)cc2c1,0.924 (inactive)
24,N=c1c2c(-c3ccccc3)c(-c3ccccc3)n(Cc3ccccc3)c2ncn1CCCO,1.11 (inactive)
25,O=C(Nc1ccccc1C(F)(F)F)N1CCCC1c1cccnc1 (stereo not given),0.942 (inactive)
